FLuc modulator = counter-screen for miR-21 project: firefly luciferase inhibitors or activators; P08659; purified FLuc, Km substrates, luminescence inhibition; Potency, µM (titrated, usually from 57.5 µM), actives largely listed as inhibitors; hit rate 6.9% among 360,000; AID 588342; further: nearly all actives have a fitted effect of over 55% in size
Target sequence (P08659 whole entry, looked up): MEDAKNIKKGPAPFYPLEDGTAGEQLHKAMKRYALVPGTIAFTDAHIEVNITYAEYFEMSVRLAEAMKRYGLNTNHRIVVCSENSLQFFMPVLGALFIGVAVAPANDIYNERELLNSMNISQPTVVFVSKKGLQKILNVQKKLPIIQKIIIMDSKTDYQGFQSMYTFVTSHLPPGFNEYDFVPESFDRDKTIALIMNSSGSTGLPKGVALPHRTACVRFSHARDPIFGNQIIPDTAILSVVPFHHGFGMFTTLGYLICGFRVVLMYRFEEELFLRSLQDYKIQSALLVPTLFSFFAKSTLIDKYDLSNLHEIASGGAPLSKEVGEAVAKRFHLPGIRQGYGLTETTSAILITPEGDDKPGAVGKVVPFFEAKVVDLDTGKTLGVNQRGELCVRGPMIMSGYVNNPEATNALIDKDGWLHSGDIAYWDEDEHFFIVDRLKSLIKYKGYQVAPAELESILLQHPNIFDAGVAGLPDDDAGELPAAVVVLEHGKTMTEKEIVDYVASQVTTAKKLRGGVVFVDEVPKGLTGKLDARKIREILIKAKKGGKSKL
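Purified P. pyralis luciferase, 10 nM final, with Km-level 10 uM D-luciferin and 10 uM ATP in 50 mM Tris acetate pH 7.5, 10 mM Mg acetate, 0.01% Tween-20, 0.05% BSA; 6-point qHTS titration about 60 µM downward; luminescence read.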
Luc counter = blocks Kinase-Glo luciferase, a counter-screen artifact; hit rate 0.28% among 200,000; Kinase-Glo luciferase, ATP luminescence, 8 min; Potency, µM (doses to about 38.3 µM), usual class: inhibitors; further: nearly all actives have a fitted effect of over 60% in size
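Substrate mix (final 50 mM imidazole pH 7.2, 50 mM KCl, 7 mM MgCl2, 10 uM ATP, 0.01% Tween 20, 0.05% BSA) plus pin-tool compound, then Kinase-Glo detection mix; 8 min ambient, luminescence read.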
Rab9 promoter act = activates the Rab9 promoter; Huh7 Rab9 promoter-luciferase reporter, luminescence, 24 h; Potency, µM (series often up to 9.22 µM), actives largely listed as activators; hit rate 2.8% among 320,000; further: nearly all actives have a fitted effect of over 60% in size
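Promoter activation is measured as luciferase luminescence in Huh7 cells stably transfected with a Rab9 promoter–luciferase construct, following 24 h compound exposure at 37 °C and 10 min reagent incubation at ambient temperature.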
ELG1 genotoxic = inducers of genotoxicity in HEK293T ELG1-luciferase cells. HEK293T ELG1-luciferase reporter, luminescence, 16 h. Potency, µM (titrated, usually from 46 µM), usual class: activators. hit rate 1.3% among 330,000; further: nearly all actives have a fitted effect of over 60% in size
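ELG1-luciferase HEK293T cells, 2,000/well; compound pinned in; 16 hr, 37 °C, 5% CO2; ONE-Glo, 30 min RT; luminescence on CCD imager.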
NPC1 prom act = activators of NPC1 promoter. Huh7 NPC1 promoter luciferase reporter, 24 h. Potency, µM (titrated, usually from 9.22 µM), actives largely listed as activators. hit rate 2.4% among 320,000. AID 485313; further: nearly all actives have a fitted effect of over 60% in size
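Compounds in DMSO were transferred onto Huh7 NPC1-luciferase reporter cells pre-incubated 2 h; after 24 h at 37 °C, Amplite reagent was dispensed and luminescence recorded 10 min later.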
SMN2 splice enh = increases expression of the SMN2 splice variant | HEK293 SMN2-luciferase splicing reporter, luminescence, 30-36 h | Potency, µM (highest dose often 46.1 µM), hits mostly activators | hit rate 2.8% among 210,000 | AID 1458; further: nearly all actives have a fitted effect of over 55% in size
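qHTS luciferase splicing reporter: luminescence rises when SMN2 exon 7 is included in transfected HEK293 cells. Compound exposure lasted 30-36 h at 37C, with 4.5 mM final sodium butyrate as control, followed by a ONE-Glo read.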
Numbers stand for hits; 0 = inactive; ? = inconclusive; - = no result given; [ ] = another dose, or the depositor's remark. This is a sample that favours compounds with a hit; in the whole collection about 7.3% have one here. The call rests on the fitted dose curve; in most records, active means well fitted curve in the direction sought with a large enough effect; inconclusive means small, poorly fitted or top-dose-only effect, or another doubt; inactive means no such curve, though single readings can be large; an effect the other way counts as inactive or inconclusive.

SMILES | FLuc modulator | Luc counter | Rab9 promoter act | ELG1 genotoxic | NPC1 prom act | SMN2 splice enh
CCN(Cc1ccccc1)C(=O)c1ccc(CNS(=O)(=O)c2ccc(C)cc2)cc1 | 0 | 0 | 0 | 0 | 0 | 0
CCc1ccc2oc(C(=O)Nc3cc(C)ccc3C)cc(=O)c2c1 | 0 | - | - | - | - | 0
O=C(NCc1ccccc1Cl)c1ccc2nc(Cc3ccccc3)oc2c1 | 0 | - | - | - | - | -
Cn1cccc1C(=O)OCC(=O)c1cc2ccccc2o1 | 12µM | 0 | 0 | 0 | 0 | 0
Cc1cccc(C(=O)N/N=C/c2ccc(OCC(=O)N3CCCCC3)cc2)c1 | 15µM | 0 | 0 | 0 | 0 | 0
CSCc1ccc(C(=O)Nc2ccc(C(N)=O)cc2)cc1 | 5.36µM | 0 | 2.82µM | 14.6µM | 2µM | 11.2µM
COc1ccc(-c2nc3ncccn3c2Br)cc1 | 15.1µM | 0 | 2.51µM | ? | ? | -
NS(=O)(=O)OCC1CCCCC1 | 0 | - | 0 | 0 | 0 | -
COc1cc2ncc3c(-c4ccccc4)nn(-c4ccc(C)cc4)c3c2cc1OC | 0 | - | - | - | - | -
O=C(NCc1ccccc1)Nc1cccn(Cc2c(F)cccc2Cl)c1=O | 13µM | 0 | 0 | 0 | 0 | 0
O=C(N/N=C/c1coc2ccccc2c1=O)c1ccccc1 | 17µM | 0 | 0 | 0 | 0 | 0
CCOC(=O)c1noc2ncnc(Nc3cccc(OC)c3)c12 | 0 | - | - | - | - | -
CCN1C(=O)/C(=C/C=C2\C=CN(CC)c3ccccc32)SC1=S | ? | 0 | 3.2µM | ? | ? | 0
CC(/C=N/NC(=O)c1cc(-c2ccc(C)s2)[nH]n1)=C\c1ccccc1 | ? | 0 | 0 | 0 | 0 | 0
CNC(=O)CSc1nc(N)c2c3c(sc2n1)CCC3 | ? | 0 | 0 | ? | 0 | 0
COc1ccc(CCNC(=O)c2c(C)nn(-c3ccc(F)cc3)c2-n2cccc2)c(OC)c1OC | 0 | - | - | - | - | -
Cc1ccc(Nc2nc(N)nc(CSc3nc(C)cc(C)n3)n2)cc1 | 0 | 0 | - | - | - | 0
Cc1c(/C=N/NC(=O)c2ccc(O)cc2)c2ccccn2c1C(=O)c1ccc(F)cc1 | ? | 0 | 0 | 0 | 0 | 0
CCOc1ccc(-c2cc(-c3nc(-c4ccc(OC)c(OC)c4)no3)[nH]n2)cc1 | 19µM | - | - | - | - | -
O=C(Cn1ncc2c(=O)oc3ccccc3c21)NCc1ccc(Cl)cc1 | 0 | - | - | - | - | 0
CCn1c(=O)cc(OCC(=O)NCc2ccccc2Cl)c2ccccc21 | 0 | - | - | - | - | 0
CCOc1ccc2nc(N3CCCC(C(=O)Nc4ccc(OC)cc4)C3)sc2c1 (stereo unspecified) | 1.51µM | - | - | - | - | 0
CCOc1ccc(-c2nc(C)c(C(C)=O)n2O)cc1 | 6.7µM | ? | ? | ? | 0 | 13µM
Cn1c2cc(B(O)O)sc2c2cnn(Cc3c(F)cccc3Cl)c(=O)c21 | 0 | - | 0 | - | 0 | -
COc1ccc(C(=O)COC(=O)c2cccnc2SC)cc1 | 3.8µM | 0 | 0 | 0 | 0 | 0
SMILES | FLuc modulator | Luc counter | Rab9 promoter act | ELG1 genotoxic | NPC1 prom act | SMN2 splice enh
CS(=O)(=O)Nc1ccc(OCc2ccccc2)cc1 | 13µM | 0 | ? | 15µM | ? | ?
O=C(O)CSc1nnc(-c2ccc(O)cc2)o1 | ? | - | - | - | - | 0
COc1ccc(CNC(=O)CCc2c(C)nc3nc(CNC(=O)OC(C)(C)C)nn3c2C)cc1 | 0 | - | - | - | - | 0
COc1ccc(Cl)cc1NC(=O)CN(C)C(=O)CCCNC(=O)c1ccc(Cl)cc1 | 13.5µM | - | 0 | 0 | 0 | -
Clc1cc(Cl)c2nc(N3CCOCC3)sc2c1 | 16.9µM | 0 | ? | ? | 0 | ?
CN1CCN(C(=O)c2cc3sc4ccccc4c3s2)CC1 | 3µM | - | 0.71µM | ? | 0.63µM | -
CCOc1ccc(-n2cc(-c3ccccc3)c3c(N4CCN(c5ccccc5OC)CC4)ncnc32)cc1 | 0 | - | - | - | - | -
Cc1noc(C)c1COc1cccc(C(=O)Nc2ccc(OCc3ccccc3)cc2)c1 | 8.5µM | 0 | 0 | 0 | 0 | 0
Cn1nc(C(=O)NCc2cccc(Cl)c2)c2c1-c1ccccc1SC2 | 0 | - | - | - | - | -
CCOC(=O)c1c(C)sc(-c2c(-c3ccc4c(c3)OCCO4)[nH]c3c2c(=O)[nH]c(=O)n3C)c1O | 0 | - | - | - | - | -
COc1ccc(-n2c(=O)c3c(c4cc(OC)ccc4n3C)n(Cc3cc(C)ccc3C)c2=O)cc1 | 0 | - | - | - | - | -
Cc1ccc2oc(=O)n(Cc3ccccc3Cl)c2c1 | 0 | - | - | - | - | 0
Cc1[nH]c2ccccc2c1/C=N/NC(=O)c1cc(C(C)(C)C)[nH]n1 | 12µM | - | 0 | 0 | 0 | -
O=C(CCCCn1c(=O)c2ccccc2n(Cc2cccc(F)c2)c1=O)NCc1ccc2c(c1)OCO2 | 0 | - | - | - | - | 0
Brc1ccc(-c2nc3ccccc3s2)s1 | 1.1µM | 0 | 1.6µM | ? | ? | 14µM
O=c1cc(-c2ccccc2)[nH]c2nc3ccccc3n12 | 0.95µM | 13µM | 2µM | 2.3µM | 3.5µM | 4µM
Cc1ccc(C)c(NC(=S)Nc2ncccc2C)c1 | 17µM | 0 | ? | ? | 0 | -
CCc1ccc(C(=O)NC(CCSC)C(=O)OC)cc1 (stereo unspecified) | 19µM | 0 | 0 | 0 | 0 | 0
COc1ccc2c(c1)CCc1c(C(=O)N3CCCc4ccccc43)noc1-2 | 13.5µM | 0 | 0 | ? | 0 | 0
C=CCc1ccc(OCC(O)CO)c(OC)c1 (stereo unspecified) | 0 | 0 | 0 | 0 | 0 | 0
CCOC(=O)N1CCN(C(=O)c2ccc(OC)cc2)CC1 | 0 | 0 | 0 | 0 | 0 | -
Cc1ccc(OC(=O)c2ccc3nc(C)sc3c2)cc1 | 2.4µM | 0 | 0.63µM | 2.9µM | 0.79µM | 14µM
